Data from PubChem BioAssay (NCATS).
Inconclusive results are not listed. Activity calls are given as the source filed them. The call rests on the fitted dose curve. Square brackets hold non-standard residues; d marks the D form. Peptide text beside a SMILES is read from it.

Experiment: Primary qHTS to identify inhibitors of SARS-CoV-2 cell entry (AID 1645846); further: nearly all actives have a fitted effect of over 45% in size
Details: SARS-CoV-2 pseudovirus cell entry assay, luminescence; activity change, negative = inhibition: at 57.1 µM (top of the series) unless noted
Outline: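 HEK293 cells stably expressing human ACE2, pre-treated 1 h with compound, then infected with MLV particles pseudotyped with Wuhan-Hu-1 spike (C-terminal 19-aa truncation). Luciferase luminescence after 48 h at 37 °C, normalised to spike PP and bald PP.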
Potency means the concentration at half of the fitted maximal effect.

SMILES	activity change, negative = inhibition [%]	Potency
CN(C)Cc1ccc(S(=O)(=O)n2ccc(/C=C/C(=O)NO)c2)cc1	2	
FC(F)(F)c1ccc(CNc2ccc(Cc3c[nH]c4ncc(Cl)cc34)cn2)cn1	-1.72	
COc1ccc(-c2oc3c(CC=C(C)C)c(OC4O[C@H](CO)[C@@H](O)[C@H](O)[C@H]4O)cc(O)c3c(=O)c2OC2O[C@@H](C)[C@H](O)[C@@H](O)[C@H]2O)cc1 (stereo not given in full)	-18.5	
NC(=O)c1cc(F)cc2c1C(=O)N(C1CCN(C3CCC(F)(F)CC3)CC1)C2	-24	
COc1ccnc2[nH]cc(C(=O)C(=O)N3CCN(C(=O)c4ccccc4)C[C@H]3C)c12	-5.46	
C[C@H](CCC(=O)O)[C@H]1CC[C@H]2[C@@H]3[C@@H](O)C[C@@H]4C[C@H](O)CC[C@]4(C)[C@H]3CC[C@]12C	-16.5	
O=C1S/C(=C\c2ccc(OCc3cccc(B(O)O)c3)cc2)C(=O)N1Cc1ccc(F)cc1	-28.4	
COc1ccc([C@@H]2CC(=O)c3c(O)cc(O[C@@H]4O[C@H](CO[C@@H]5O[C@@H](C)[C@H](O)[C@@H](O)[C@H]5O)[C@@H](O)[C@H](O)[C@H]4O)cc3O2)cc1O		inactive
Cc1nc(NC(=O)N2CCCC2C(N)=O)sc1-c1ccnc(C(C)(C)C(F)(F)F)c1 (stereo not given)	-29.8	
CCOCOC[C@H](C[C@H](C)C(=O)NO)NC(=O)c1ccc(Oc2ccccc2)cc1	-23.9	
CC(C)C[C@@H]1NC(=O)[C@@H](C(C)C)NC(=O)[C@@H]2CCCN2C(=O)[C@@H](CC(=O)O)NC(=O)[C@@H](Cc2c[nH]c3ccccc23)NC1=O (cyclo(L[dW][dD]P[dV]))	-6.47	
O=C(O)[C@H](CC(=O)N1C[C@H]2CCCC[C@H]2C1)Cc1ccccc1	-3.3	
Cc1ccc(NC(=O)c2ccc(CN3CCNCC3)cc2)cc1Nc1nccc(-c2cccnc2)n1	-27.5	
COC(=O)C1=C(C)NC(c2ncc(F)cc2F)=N[C@@H]1c1ccc(F)cc1Cl	-19.4	
C=CCN1C[C@H](C(=O)N(CCCN(C)C)C(=O)NCC)CC2c3cccc4[nH]cc(c34)C[C@H]21 (stereo not given in full)	-15.3	
c1ccc(CNCc2ccc(CN3CCCNCCNCCCNCC3)cc2)nc1	-7.13	
Cc1cc(Nc2cc(N)ncn2)c(=O)n2c1C(=O)NC21CCCCC1		inactive
CC1(C)CC[C@]2(C(=O)O)CC[C@]3(C)C(=CC[C@@H]4[C@@]5(C)C[C@@H](O)[C@H](O)C(C)(C)[C@@H]5CC[C@]43C)[C@@H]2C1		inactive

SMILES	activity change, negative = inhibition [%]	Potency
CC(C)n1c(=O)cc(N[C@@H](C)c2ccccc2)[nH]c1=O	-96.7	
O=c1c(-c2ccc(O)cc2)coc2cc(O[C@@H]3O[C@H](CO)[C@@H](O)[C@H](O)[C@H]3O)ccc12		inactive
CCN(c1cc(-c2ccc(CN3CCOCC3)cc2)cc(C(=O)NCc2c(C)cc(C)[nH]c2=O)c1C)C1CCOCC1		inactive
C=CC(=O)Nc1ccc2ncnc(Nc3cccc(Br)c3)c2c1		7.94 µM (active)
CC(=O)Nc1ccc(C(=O)NC(C)(C)C)cc1		inactive
COc1cccc(OCCCN)c1-c1cc(Nc2cnc(C#N)cn2)n[nH]1	-33	
NCc1ccc(OCCCc2sc(-c3ccc4c(c3)/C(=N/Nc3nc5ccccc5s3)CCC4)nc2C(=O)O)cc1	1.79	
CNc1nc(Nc2cnn([C@H]3CCN(C4COC4)C[C@@H]3F)c2Cl)ncc1C(F)(F)F		inactive
Cc1c[nH]c2nc(Nc3ccc(N4CCN(C)CC4)c(F)c3)nc(-c3cccc(CC#N)c3)c12		2.51 µM (active)
C[C@]1(C(=O)N(CCCC(=O)O)Cc2cccc(Cl)c2)CCN1C(=O)c1csc2ccccc12	-20.2	
CCOC(=O)N[C@@H]1CC[C@@H]2[C@@H](C1)C[C@H]1C(=O)O[C@H](C)[C@H]1[C@H]2/C=C/c1ccc(-c2cccc(F)c2)cn1		28.2 µM (active)
CCc1c(C(=O)NNC(=O)[C@@H](O)c2cc(F)cc(F)c2)ccc(O)c1C	-19.8	
COc1cc(C)[nH]c(=O)c1CN1CCc2c(Cl)cc([C@H](OC)C3COC3)c(Cl)c2C1=O		inactive
CC(C)(CNC(=O)c1cccc(-c2noc(C(F)(F)F)n2)c1)c1coc(-c2ccccc2)n1	-6.95	
Nc1nc(OC(c2ccc(-c3cccc(F)c3)cc2)C(F)(F)F)cc(-c2ccc(C[C@@H](N)C(=O)O)cc2)n1 (stereo not given in full)		inactive
NC(CC1c2ccccc2Oc2ccccc21)(C(=O)O)C1CC1C(=O)O (stereo not given)	4.33	
O=C(N[C@H]1CCC[C@H](CO)C1)C1CCN(c2nc3cc(Cl)c(-c4ccc(Cl)cc4)cc3o2)CC1	-9.89	
